Some test systems named below: HCT-15 colon; HT29 colon; SNB-75 CNS; SNB-19 CNS; U251 CNS; PC-3 prostate; SK-MEL-5 melanoma; UACC-62 melanoma; LOX IMVI melanoma; SK-MEL-28 melanoma; EKVX NSCLC; SN12C renal; UO-31 renal; TK-10 renal; ACHN renal; A498 renal; CCRF-CEM leukemia; MOLT-4 leukemia; SK-MEL-2 melanoma; CAKI-1 renal.
Holding throughout (assay): NCI-60 one-dose screen, 48 h (100 = growth as untreated, 0 = no growth, -100 = all killed)
Conditions in all cases: 10 µM unless noted

This is part of a sample that, as a whole, favours compounds with a hit. Of some 83,000 tested, about 20% had one in any assay.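 The endpoint reported here, percent growth, reads 100 for growth as untreated, 0 for no net growth and -100 for all cells dead.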 A number with no mark means an inactive call. Active and inactive are the calls of the source. Rule for the calls: active = growth percent below 10; inactive = the rest.

Our source for the growth values is PubChem BioAssay (NCI).

Turning to `Clc1ccc(C2=NN(c3ccc(Cl)cc3)C(c3cccc(Nc4ccnc5cc(Cl)ccc45)c3)C2)cc1` (configuration not stated), the growth was 85.2% in the assay with HCT-15 colon; 77.9% in the assay with HT29 colon; 77.3% with SNB-75 CNS; 82.3% in the assay on SNB-19 CNS; 76.8% in the assay with U251 CNS; 65.7% in the assay on PC-3 prostate. Besides, the growth in the assay with SK-MEL-5 melanoma is 92.8%; in the assay on UACC-62 melanoma it was 88.3%; in the assay with LOX IMVI melanoma, 85.1%; with SK-MEL-28 melanoma, 104%; in the assay on EKVX NSCLC, 74.3%; in the assay on SN12C renal, 77.7%. In addition, the growth in the assay with UO-31 renal is 50.7%; in the assay with TK-10 renal it was 95.2%; with ACHN renal, 88.7%; with A498 renal it was 89.3%; in the assay on CCRF-CEM leukemia, 88.5%; with MOLT-4 leukemia, 56.7%.

For `Cc1cc2c(cc1C)[n+](Cc1ccc3ccccc3c1)cn2Cc1ccc2ccccc2c1`, the growth in the assay with HCT-15 colon was -77.4% (active); in the assay with HT29 colon it was -83.3% (active); in the assay with SNB-75 CNS, -73.6% (active); with SNB-19 CNS, -77.2% (active); in the assay on U251 CNS, -91.6% (active); with PC-3 prostate, -84% (active). For the same compound, the growth in the assay with SK-MEL-5 melanoma is -99.2% (active); in the assay with UACC-62 melanoma, -80.5% (active); with LOX IMVI melanoma, -86.7% (active); in the assay on SK-MEL-28 melanoma, -91.9% (active); in the assay on EKVX NSCLC it was -64.3% (active); with SN12C renal, -87.2% (active). For the same compound, the growth in the assay with UO-31 renal was -57.1% (active); with TK-10 renal, -87.7% (active); in the assay on ACHN renal it was -63.9% (active); in the assay with A498 renal, -68% (active); in the assay with CCRF-CEM leukemia it was -35.1% (active); in the assay on MOLT-4 leukemia, -64.1% (active).

`Cc1c2oc3c(C)ccc(C(=O)OC(C)C4NC(=O)C(C(C)C)N(C)C(=O)CN(C)C(=O)C5CCCN5C(=O)C(C(C)C)NC4=O)c3nc-2c(C(=O)OC(C)C2NC(=O)C(C(C)C)N(C)C(=O)CN(C)C(=O)C3CCCN3C(=O)C(C(C)C)NC2=O)c(N)c1=O` (configuration not stated): the growth in the assay with HCT-15 colon is 7.36% (active); in the assay on HT29 colon, -29.2% (active); with SNB-75 CNS, -73.8% (active); in the assay on SNB-19 CNS, 3.31% (active); in the assay with U251 CNS it was 14.8%; in the assay with PC-3 prostate it was 10.4%. Moreover, the growth is -92% (active) with SK-MEL-5 melanoma; -71% (active) in the assay on UACC-62 melanoma; -20.8% (active) with SK-MEL-28 melanoma; -64.8% (active) in the assay on SK-MEL-2 melanoma; 5.92% (active) with EKVX NSCLC; 7.77% (active) in the assay with SN12C renal. Besides, the growth is -8.49% (active) in the assay on UO-31 renal; -7.83% (active) in the assay on TK-10 renal; 1.27% (active) in the assay on ACHN renal; 3.24% (active) in the assay with CAKI-1 renal; -75.4% (active) with A498 renal; 18.4% with CCRF-CEM leukemia.

As for `O=C(Oc1ccccc1)C(Br)C(Br)c1ccccc1` (configuration not stated), the growth in the assay with HCT-15 colon was 95.4%; with HT29 colon, 54.5%; in the assay on SNB-75 CNS, 110%; with SNB-19 CNS, 104%; in the assay with U251 CNS, 75.7%; in the assay on PC-3 prostate, 55.4%. Also, the growth in the assay on SK-MEL-5 melanoma was 106%; in the assay on LOX IMVI melanoma, 82.2%; in the assay with SK-MEL-28 melanoma it was 111%; in the assay on SK-MEL-2 melanoma, 95.3%; with EKVX NSCLC it was 136%; in the assay on SN12C renal, 109%. The growth with UO-31 renal is 93.3%; in the assay on TK-10 renal, 83%; in the assay on ACHN renal, 78.2%; in the assay on CAKI-1 renal it was -66.7% (active); in the assay on A498 renal it was 91.3%; with CCRF-CEM leukemia, -28.7% (active). Moreover, in the assay on MOLT-4 leukemia, the growth is 7.62% (active).

For `O=C1NC(=S)S/C1=C\c1cc(Br)ccc1O`, the growth in the assay with HCT-15 colon is 97.8%; in the assay with HT29 colon, 119%; in the assay with SNB-75 CNS, 97.8%; in the assay on SNB-19 CNS, 107%; with U251 CNS, 99.9%; in the assay with PC-3 prostate, 104%. For the same compound, the growth is 92.6% with SK-MEL-5 melanoma; 100% in the assay with LOX IMVI melanoma; 111% in the assay on SK-MEL-28 melanoma; 100% in the assay with SK-MEL-2 melanoma; 107% with EKVX NSCLC; 102% in the assay on SN12C renal. The growth in the assay on UO-31 renal is 67.6%; with TK-10 renal, 107%; in the assay on ACHN renal, 93.5%; in the assay with CAKI-1 renal, 99.5%; in the assay with A498 renal it was 76%; in the assay on CCRF-CEM leukemia it was 79.2%. Besides, in the assay with MOLT-4 leukemia, the growth is 107%.

`CCOC(=O)/C(=C/CC/C(C)=C/CC/C(C)=C/CCc1ccoc1)CC(=O)N1CCCCC1`: the growth is 69.2% with HCT-15 colon; 55.5% with HT29 colon; 82.6% in the assay with SNB-75 CNS; 36% with SNB-19 CNS; 66.6% in the assay with U251 CNS; 28.7% in the assay with PC-3 prostate. Moreover, the growth was 9% (active) in the assay on SK-MEL-5 melanoma; 23.8% with UACC-62 melanoma; 36.8% in the assay on SK-MEL-28 melanoma; -19% (active) in the assay on SK-MEL-2 melanoma; 47.2% with SN12C renal; 25.1% in the assay on UO-31 renal. For the same compound, the growth with TK-10 renal was 63.7%; with ACHN renal, 55.2%; in the assay on CAKI-1 renal, 60.7%; with A498 renal, -20.2% (active); in the assay with CCRF-CEM leukemia, 22.7%; in the assay on MOLT-4 leukemia it was 0.624% (active).

For `CN(C)CCCNc1nn2c(=O)c3ccccc3nc2c2ccccc12`, the growth is 55.3% in the assay with HCT-15 colon; 32.6% in the assay with HT29 colon; 51.2% with SNB-75 CNS; 69.7% in the assay on SNB-19 CNS; 57.2% in the assay on U251 CNS; 62.1% with PC-3 prostate. In addition, the growth in the assay on SK-MEL-5 melanoma is 52.6%; with UACC-62 melanoma, 67.3%; in the assay with SK-MEL-28 melanoma it was 93.2%; with EKVX NSCLC it was 53.5%; in the assay with SN12C renal, 58.3%; with TK-10 renal, 75.3%. Also, the growth with ACHN renal is 29.9%; in the assay with CAKI-1 renal, 20.8%; in the assay on A498 renal, 92%; with CCRF-CEM leukemia it was 30.3%; with MOLT-4 leukemia it was -19.6% (active).

In the case of `COc1ccc(-c2nc3sc4c(c3c(=O)[nH]2)CCCCCC4)cc1`, the growth was 27.7% in the assay with HCT-15 colon; 14.3% with HT29 colon; 49.4% in the assay with SNB-75 CNS; 66% with SNB-19 CNS; 46.8% in the assay with U251 CNS; 70.2% in the assay on PC-3 prostate. Besides, the growth with SK-MEL-5 melanoma was 53.1%; in the assay with UACC-62 melanoma, 24.6%; with SK-MEL-28 melanoma it was 62.1%; with SK-MEL-2 melanoma, 39.7%; in the assay with SN12C renal, 59.4%; with UO-31 renal, 62%. The growth in the assay on TK-10 renal was 60.5%; in the assay on ACHN renal, 65.6%; with CAKI-1 renal, 47.2%; in the assay with A498 renal, 34.6%; with CCRF-CEM leukemia, 30%; in the assay with MOLT-4 leukemia it was 43.4%.

Consider `CC(C)Cn1cnc2c(NCn3nc(-c4cc(Cl)cc(Cl)c4Cl)n(/N=C/c4ccc(Cl)cc4)c3=S)nc3ccccc3c21`, for which the growth in the assay with HCT-15 colon was 91.1%; with HT29 colon, 91.1%; in the assay on SNB-75 CNS, 90.5%; with SNB-19 CNS, 108%; in the assay on U251 CNS, 86.6%; in the assay with PC-3 prostate it was 83.6%. Further, the growth is 57.2% with SK-MEL-5 melanoma; 72% in the assay with UACC-62 melanoma; 112% in the assay on SK-MEL-28 melanoma; 81.8% in the assay with SK-MEL-2 melanoma; 70.6% in the assay with EKVX NSCLC; 85% with SN12C renal. Further, the growth in the assay on TK-10 renal is 90.4%; in the assay with ACHN renal, 81.6%; with CAKI-1 renal it was 63.9%; in the assay on A498 renal, 96.8%; in the assay on MOLT-4 leukemia, 82.2%.
